This note sets out measurements from the supplement of paper PMC4894684.

Structures are written as SMILES. Structures can show the parent of a compound that is named as a salt. ± gives the standard deviation of the averaged measurements.

The subject of this assay is Toxoplasma gondii RH (in HFF). The experiment in a line: parasite growth relative to the screen mean (all compounds = 100%); higher = less inhibition of parasite growth. Conditions: 5 µM; 72 h; oxygen 21 %. The gist of the method: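 Confluent human foreskin fibroblasts in 96-well plates received library compounds by pin transfer at 5 µM final, taken from 10 mM DMSO stocks. Within 2 h the cells were infected with RH β-Gal–GFP Toxoplasma at MOI 1:5 and cultured 72 h at 21% O2. A CPRG β-Gal assay read against in-plate standard curves gave parasite number, and growth is stated relative to the screen mean, where all compounds = 100%, averaged across two screens.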
In turn, `CNC(=O)[C@@H](Cc1ccccc1)N(C)C(=O)[C@@H](Cc1ccc2ccccc2c1)N(C)C(=O)/C=C/CC(C)(C)N` [Tabimorelin] gave a parasite growth of 135 ± 20%. Regarding `Nc1ncnc2c1ncn2C1CCCO1` (centres undefined), the parasite growth was found to be 70.4 ± 16%. Consider `N#Cc1cc2nc(O)c(O)nc2cc1[N+](=O)[O-]` [CNQX disodium salt], for which the parasite growth was 133 ± 37%. The compound `Clc1cccc2c1CN(C1=NCCN1)C2` returned a parasite growth of 92.2 ± 25%.

As for `CC1(C)Oc2ccc(C#N)cc2[C@H](N2CCCC2=O)[C@H]1O` [Cromakalim], the parasite growth was found to be 127 ± 5.1%. For `COc1cc2c(cc1OC)-c1c/c(=N\c3c(C)cc(C)cc3C)n(C)c(=O)n1CC2` [Trequinsin hydrochloride] the value was 124 ± 37%. With `O=C(NCCCCCCNC(=O)ON=C1CCCCC1)ON=C1CCCCC1`, the parasite growth turned out to be 28.7 ± 2.9%.

`CN(C)CCCN1c2ccccc2CCc2ccc(Cl)cc21` [Clomipramine hydrochloride] registered a parasite growth of 38.4 ± 2.9%. Compound `COc1ccc(NC(=O)c2cc(OCCCN(C)C)nn2Cc2ccccc2)cc1` [CFM 1571 hydrochloride] came in with a parasite growth of 106 ± 4.8%. In turn, `CSc1nc(NC2CCCC2)c([N+](=O)[O-])c(NC2CCCC2)n1` came in with a parasite growth of 35.6 ± 32%. Turning to `COc1cccc(CCc2ccccc2OCC[C@@H]2C[C@@H](O)CN2C)c1`, the parasite growth was found to be 53.4 ± 25%. In the case of `O=C(/C=C/c1ccc(O)c(O)c1)OCCc1ccccc1` [Caffeic acid phenethyl ester], the parasite growth amounted to 105 ± 73%. Compound `C=C1/C(=C\C=C2/CCC[C@]3(C)[C@@H]([C@H](C)/C=C/[C@@H](O)C4CC4)CC[C@@H]23)C[C@@H](O)C[C@@H]1O` [Calcipotriol] returned a parasite growth of 81.2 ± 8.2%. As to `Nc1nccc(-c2ccc3noc(-c4ccc(Cl)cc4)c3c2)n1` [PIM 1 Inhibitor 2], the parasite growth worked out at 69.9 ± 15%.
